Test results taken from PubChem BioAssay AID1159580 (chemical genetic matrix, 2015).
About 2,000 (36%) of roughly 5,500 compounds were called active. Not shown: some 18% with an inconclusive outcome. No stated cut-off is given here; in the data, active means normalized growth mostly below about 0.91 (no sharp cut-off); inconclusive means no clear call, values can overlap the other calls; inactive means mostly above about 0.92. This is one part of the list.

Test: chemical genetic growth profiling, strain panel (AID 1159580);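 further: tested at 20 µM; growth read once vehicle control cultures reached saturation at 30 °C; 1 = growth at the plate median or of vehicle wells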
Settings: S. cerevisiae deletion strains, growth OD

Measured: normalized growth

CC1(C)CC(O)C2(C)CCC3(C)C(=CCC4C5(C)CCC(O)C(C)(CO)C5CCC43C)C2C1 (configuration not stated)
inactive: locus YAL021C, strain ccr4, stronger effect = lower value 1.02 | locus YAL026C, strain drs2, stronger effect = lower value 1.03 | locus YAL030W, strain snc1, stronger effect = lower value 1.02 | locus YBL061C, strain skt5, stronger effect = lower value 1.03 | locus YBR009C, strain hhf1, stronger effect = lower value 1.02 | locus YBR023C, strain chs3, stronger effect = lower value 1.03 | locus YBR171W, strain sec66, stronger effect = lower value 1.03 | locus YBR231C, strain swc5, stronger effect = lower value 1.03 | locus YBR279W, strain paf1, stronger effect = lower value 1.02 | locus YCL011C, strain gbp2, stronger effect = lower value 1.03 | locus YCL016C, strain dcc1, stronger effect = lower value 1.03 | locus YCL061C, strain MRC1, stronger effect = lower value 1.02 | locus YCL069W, strain vba3, stronger effect = lower value 1.03 | locus YCR088W, strain abp1, stronger effect = lower value 1.03 | locus YDL005C, strain med2, stronger effect = lower value 1.03 | locus YDL040C, strain nat1, stronger effect = lower value 1.03 | locus YDR001C, strain nth1, stronger effect = lower value 1.02 | locus YDR069C, strain doa4, stronger effect = lower value 1.04 | locus YDR137W, strain rgp1, stronger effect = lower value 0.956 | locus YDR159W, strain sac3, stronger effect = lower value 1.04 | locus YDR195W, strain ref2 1 | locus YDR297W, strain sur2, stronger effect = lower value 1.02 | locus YDR334W, strain swr1, stronger effect = lower value 1.03 | locus YDR335W, strain msn5, stronger effect = lower value 1.03 | locus YDR392W, strain spt3, stronger effect = lower value 1.03 | locus YEL003W, strain gim4, stronger effect = lower value 1.02 | locus YEL037C, strain rad23, stronger effect = lower value 1.02 | locus YEL061C, strain CIN8 (second series), stronger effect = lower value 1.02 | locus YER015W, strain faa2, stronger effect = lower value 1.02 | locus YER016W, strain bim1, stronger effect = lower value 1.03 | locus YER111C, strain swi4, stronger effect = lower value 1.03 | locus YER155C, strain BEM2 (second series), stronger effect = lower value 1.04 | locus YFR010W, strain ubp6, stronger effect = lower value 1.03 | locus YGL167C, strain pmr1, stronger effect = lower value 1.02 | locus YGL173C, strain kem1, stronger effect = lower value 1.03 | locus YGL227W, strain vid30, stronger effect = lower value 1.03 | locus YGL240W, strain doc1, stronger effect = lower value 1.02 | locus YGL253W, strain hxk2, stronger effect = lower value 1.03 | locus YHR013C, strain ard1, stronger effect = lower value 1.04 | locus YHR027C, strain rpn1, stronger effect = lower value 1.02 | locus YHR142W, strain chs7, stronger effect = lower value 1.03 | locus YJL092W, strain hpr5, stronger effect = lower value 1.03 | locus YJL095W, strain BCK1 (second series), stronger effect = lower value 1.04 | locus YJL115W, strain asf1, stronger effect = lower value 1.04 | locus YJL129C, strain trk1, stronger effect = lower value 1.04 | locus YJL154C, strain vps35, stronger effect = lower value 1.02 | locus YJL164C, strain tpk1, stronger effect = lower value 1.03 | locus YJL166W, strain qcr8, stronger effect = lower value 1.02 | locus YJL187C, strain SWE1, stronger effect = lower value 1.02 | locus YKL160W, strain elf1, stronger effect = lower value 1.02 | locus YKR026C, strain gcn3, stronger effect = lower value 1.04 | locus YKR091W, strain srl3, stronger effect = lower value 1.03 | locus YLL001W, strain dnm1, stronger effect = lower value 1.03 | locus YLL026W, stronger effect = lower value 1.03 | locus YLL041C, strain sdh2, stronger effect = lower value 1.03 | locus YLR027C, strain aat2, stronger effect = lower value 1.03 | locus YLR221C, strain rsa3, stronger effect = lower value 1.02 | locus YLR258W, strain gsy2, stronger effect = lower value 1.04 | locus YLR262C, strain YPT6 (second series), stronger effect = lower value 0.994 | locus YLR320W, strain mms22, stronger effect = lower value 1.04 | locus YLR342W, strain FKS1, stronger effect = lower value 1.02 | locus YLR357W, strain rsc2, stronger effect = lower value 1.02 | locus YLR370C, strain arc18, stronger effect = lower value 1.03 | locus YLR384C, strain iki3, stronger effect = lower value 1.03 | locus YML120C, strain ndi1, stronger effect = lower value 1.04 | locus YMR058W, strain fet3, stronger effect = lower value 1.02 | locus YMR125W, strain sto1, stronger effect = lower value 1.04 | locus YMR129W, stronger effect = lower value 1.02 | locus YMR205C, strain PFK2, stronger effect = lower value 1.03 | locus YMR231W, strain pep5, stronger effect = lower value 1.03 | locus YNL071W, strain lat1, stronger effect = lower value 1.02 | locus YNL209W, strain ssb2, stronger effect = lower value 1.03 | locus YNL248C, strain rpa49, stronger effect = lower value 1.02 | locus YNL322C, strain KRE1 (second series), stronger effect = lower value 1.02 | locus YNR049C, strain mso1, stronger effect = lower value 1.04 | locus YOR001W, strain rrp6, stronger effect = lower value 1.04 | locus YOR070C, strain gyp1, stronger effect = lower value 1.03 | locus YOR080W, strain dia2, stronger effect = lower value 1.03 | locus YOR083W, strain WHI5, stronger effect = lower value 1.02 | locus YOR106W, strain vam3, stronger effect = lower value 1.03 | locus YOR265W, strain rbl2, stronger effect = lower value 1.03 | locus YOR270C, strain vph1, stronger effect = lower value 1.03 | locus YOR290C, strain snf2, stronger effect = lower value 1.03 | locus YPL051W, strain arl3, stronger effect = lower value 1.02 | locus YPL078C, strain atp4, stronger effect = lower value 1.03 | locus YPL106C, strain sse1, stronger effect = lower value 1.05 | locus YPL240C, strain hsp82, stronger effect = lower value 1.03
